# Data published in the supplement of paper PMC12282887.
# ± gives the standard deviation of the averaged measurements.
# Test system: E. coli BW25113 marRABp lux reporter
# Assay: promoter activity interaction Z-score (Lux/OD deviation from empty-vector control); higher = stronger promoter induction by the compound
# Procedure: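 E. coli BW25113 (wild type or ΔmarA/ΔsoxS/Δrob) carrying pTU175 luxCDABE promoter reporters was grown in LB in 384-well plates at 37°C with each of 94 compounds at 4 two-fold concentrations, in biological duplicates. Luminescence and OD600 were read every 30 min for 12 h and integrated as AUC over 8 h (0-8 h WT, 1-9 h mutants). Lux AUC was divided by OD AUC; the interaction score is the residual of a Huber robust fit of each promoter against the empty-vector control, then Z-transformed per promoter.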
smiles,measurement,setting,value
CCCC(=O)O [Butyrate],promoter activity interaction Z-score,"6.9 µg/ml, genetic background: wild type",-0.205 ± 0.013
same,promoter activity interaction Z-score,"6.9 µg/ml, genetic background: ΔmarA",-0.16 ± 0.12
same,promoter activity interaction Z-score,"6.9 µg/ml, genetic background: Δrob",0.206 ± 0.17
same,promoter activity interaction Z-score,"6.9 µg/ml, genetic background: ΔsoxS",0.201 ± 0.094
same,promoter activity interaction Z-score,"13.8 µg/ml, genetic background: wild type",-0.136 ± 0.0092
same,promoter activity interaction Z-score,"13.8 µg/ml, genetic background: ΔmarA",0.187 ± 0.35
same,promoter activity interaction Z-score,"13.8 µg/ml, genetic background: Δrob",0.0966 ± 0.16
same,promoter activity interaction Z-score,"13.8 µg/ml, genetic background: ΔsoxS",0.00738 ± 0.051
same,promoter activity interaction Z-score,"27.5 µg/ml, genetic background: wild type",-0.429 ± 0.012
same,promoter activity interaction Z-score,"27.5 µg/ml, genetic background: ΔmarA",-0.0336 ± 0.044
same,promoter activity interaction Z-score,"27.5 µg/ml, genetic background: Δrob",0.0375 ± 0.0006
same,promoter activity interaction Z-score,"27.5 µg/ml, genetic background: ΔsoxS",0.0783 ± 0.13
same,promoter activity interaction Z-score,"55 µg/ml, genetic background: wild type",-0.383 ± 0.07
same,promoter activity interaction Z-score,"55 µg/ml, genetic background: ΔmarA",-0.0286 ± 0.24
same,promoter activity interaction Z-score,"55 µg/ml, genetic background: Δrob",0.0661 ± 0.17
same,promoter activity interaction Z-score,"55 µg/ml, genetic background: ΔsoxS",0.114 ± 0.15
CC(=O)O[C@H]1C[C@@]2(C)[C@@H](C[C@@H](O)[C@H]3[C@@]4(C)CC[C@@H](O)[C@@H](C)[C@@H]4CC[C@@]32C)/C1=C(\CCC=C(C)C)C(=O)O [Fusidic acid],promoter activity interaction Z-score,"13.5 µg/ml, genetic background: wild type",-0.438 ± 0.029
same,promoter activity interaction Z-score,"13.5 µg/ml, genetic background: ΔmarA",0.0154 ± 0.048
same,promoter activity interaction Z-score,"13.5 µg/ml, genetic background: Δrob",-0.0451 ± 0.073
same,promoter activity interaction Z-score,"13.5 µg/ml, genetic background: ΔsoxS",0.0686 ± 0.1
same,promoter activity interaction Z-score,"26.9 µg/ml, genetic background: wild type",0.0382 ± 0.39
same,promoter activity interaction Z-score,"26.9 µg/ml, genetic background: ΔmarA",0.3 ± 0.31
same,promoter activity interaction Z-score,"26.9 µg/ml, genetic background: Δrob",0.0321 ± 0.089
same,promoter activity interaction Z-score,"26.9 µg/ml, genetic background: ΔsoxS",0.122 ± 0.072
same,promoter activity interaction Z-score,"53.9 µg/ml, genetic background: wild type",0.384 ± 0.077
same,promoter activity interaction Z-score,"53.9 µg/ml, genetic background: ΔmarA",0.457 ± 0.14
same,promoter activity interaction Z-score,"53.9 µg/ml, genetic background: Δrob",0.307 ± 0.22
same,promoter activity interaction Z-score,"53.9 µg/ml, genetic background: ΔsoxS",0.418 ± 0.13
same,promoter activity interaction Z-score,"107.7 µg/ml, genetic background: wild type",0.539 ± 0.64
same,promoter activity interaction Z-score,"107.7 µg/ml, genetic background: ΔmarA",0.236 ± 0.49
same,promoter activity interaction Z-score,"107.7 µg/ml, genetic background: Δrob",0.523 ± 0.97
same,promoter activity interaction Z-score,"107.7 µg/ml, genetic background: ΔsoxS",1.17 ± 0.92
COc1cc(/C=C/C(=O)CC(=O)/C=C/c2ccc(O)c(OC)c2)ccc1O [Curcumin],promoter activity interaction Z-score,"23 µg/ml, genetic background: wild type",0.0587 ± 1
same,promoter activity interaction Z-score,"23 µg/ml, genetic background: ΔmarA",0.238 ± 0.1
same,promoter activity interaction Z-score,"23 µg/ml, genetic background: Δrob",0.099 ± 0.28
same,promoter activity interaction Z-score,"23 µg/ml, genetic background: ΔsoxS",0.112 ± 0.41
same,promoter activity interaction Z-score,"46 µg/ml, genetic background: wild type",-0.237 ± 0.12
same,promoter activity interaction Z-score,"46 µg/ml, genetic background: ΔmarA",0.377 ± 0.29
same,promoter activity interaction Z-score,"46 µg/ml, genetic background: Δrob",-0.00179 ± 0.26
same,promoter activity interaction Z-score,"46 µg/ml, genetic background: ΔsoxS",-0.0875 ± 0.19
same,promoter activity interaction Z-score,"92.1 µg/ml, genetic background: wild type",0.812 ± 0.01
same,promoter activity interaction Z-score,"92.1 µg/ml, genetic background: ΔmarA",1.05 ± 0.41
same,promoter activity interaction Z-score,"92.1 µg/ml, genetic background: Δrob",0.00921 ± 0.51
same,promoter activity interaction Z-score,"92.1 µg/ml, genetic background: ΔsoxS",-0.225 ± 0.28
same,promoter activity interaction Z-score,"184.2 µg/ml, genetic background: wild type",0.402 ± 1
same,promoter activity interaction Z-score,"184.2 µg/ml, genetic background: ΔmarA",-0.341 ± 0.046
same,promoter activity interaction Z-score,"184.2 µg/ml, genetic background: Δrob",0.198 ± 0.15
same,promoter activity interaction Z-score,"184.2 µg/ml, genetic background: ΔsoxS",-0.312 ± 0.3
